Screens as filed in PubChem BioAssay.
NALP1 yeast inh: NALP1 inflammasome inhibitors in reconstituted yeast, colorimetric, S. cerevisiae, triplicate retest. S. cerevisiae NALP1/ASC/caspase-1 growth, X-gal OD620, 72 h. inhibition, % at 10 µM. 0.61% of 280,000 active. AID 2071, 2009; in the data active = inhibition mostly above about 24%, no sharp cut-off; inactive = mostly below about 32%
TIM10 inh: growth inhibitors of isogenic TIM10 control yeast, primary screen, counter-screen for tim10-1 yeast inhibitor project, luminescence, uHTS. S. cerevisiae TIM10 strain growth, BacTiter-Glo luminescence, 24 h. inhibition, % at 10 µM. 1.4% of 330,000 active;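 active = inhibition of 40% or more at the single tested concentration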;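 note: wild-type TIM10 isogenic control strain grown at permissive 25 °C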
SKKanGAS inh: S. pyogenes SKKanGAS growth inhibitors in kanamycin, primary screen, streptokinase expression inhibitor project, SKKanGAS strain, BacTiter-Glo luminescence | 6 h | inhibition, % at 7.5 µM | AID 1662, 2009 | 1.3% of 300,000 active;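 active = mean replicate score, as percent of positive control median, at least 50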;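 note: strain carries kanamycin resistance gene driven by streptokinase promoter and grows in 40 µg/ml kanamycin; loss of luminescence reflects streptokinase promoter inhibition or plain growth inhibition; 0% = median of DMSO wells and 100% = positive control at its reference dose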
PfHsp90 yeast 2: growth inhibition of PfHsp90-expressing yeast, primary screen, antimalarial PfHsp90 inhibitor project, S. cerevisiae, BacTiter-Glo luminescence, single point, set 2 | BacTiter-Glo ATP, 48 h; yeast lacking PDR1 and PDR3 efflux regulators | inhibition, % at 9.4 µM | 0.32% of 310,000 active | AID 504621, 2011;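 active = every replicate shows inhibition above about 80%, whatever the replicate mean, limit read from the data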;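 note: 0% = DMSO neutral controls and 100% = 20 µM radicicol positive controls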
tim23-1 inh: growth inhibitors of tim23-1 mutant yeast, primary screen, luminescence, uHTS; S. cerevisiae tim23-1 growth, BacTiter-Glo luminescence, 24 h; inhibition, % at 20 µM; 1.3% of 330,000 active;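 active = growth inhibition of the mutant yeast at or above 50%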;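 note: temperature-sensitive mutant grown at 25 °C; plate controls were DMSO-treated mutant yeast for no effect and medium wells lacking yeast for full effect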
tim10-1 inh: growth inhibitors of tim10-1 mutant yeast, primary screen, luminescence, uHTS; S. cerevisiae tim10-1 ts strain growth, BacTiter-Glo, 24 h; inhibition, % at 20 µM; 2.2% of 330,000 active; AID 463190, 2010;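 active = inhibition of at least 40%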;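 note: mutant grown at 25 °C; 0% = DMSO wells with yeast and 100% = wells holding no yeast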
tim23-1 conf: tim23-1 mutant yeast growth inhibitors, confirmation, luminescence, single concentration; shares compounds with tim23-1 inh; S. cerevisiae tim23-1 growth, BacTiter-Glo luminescence, 24 h; inhibition, % at 20 µM; 83% of 4,400 active; AID 463218, 2010;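 active = inhibition above about 39% in either of two replicate wells at 20 µM, limit read from the data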;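 note: temperature-sensitive tim23-1 mutant grown at 25 °C; 0% = DMSO wells with yeast and 100% = medium wells without yeast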
* marks the source's active call; other numbers are inactive results; x = not tested or not shown. Shown are actives, neighbours in structure and some others; about 4.8% of the full set was active somewhere.

SMILES | NALP1 yeast inh | TIM10 inh | SKKanGAS inh | PfHsp90 yeast 2 | tim23-1 inh | tim10-1 inh | tim23-1 conf
CN1CCN(c2ccc(CNS(=O)(=O)c3ccc(F)cc3Cl)cc2)CC1 | 20 | 9 | 3 | -9 | -5 | -4 | x
COc1ccc(N2CCC(CNC(=S)Nc3ccc(C)cc3C)C2)cc1 (stereo unspecified) | x | 30 | 12 | 6 | 53* | 8 | 68*
Cc1ccc(C(=O)Nc2nnc(S(=O)(=O)N3CCC(C)CC3)s2)cc1 | 18 | 13 | 11 | -7 | 15 | 15 | x
CCOc1ccccc1C(=O)Oc1ccc2ccc(=O)oc2c1 | -4 | 32 | 0 | 9 | 68* | 5 | 47*
COC(=O)c1cccc(S(=O)(=O)N2CCC(c3nc4ccccc4o3)CC2)c1 | -72 | 13 | 2 | -3 | 5 | 5 | x
CCC(C)NC(=O)c1cc2c(=O)n(CC)c3ccccc3c2s1 (stereo unspecified) | 14 | 13 | 7 | -4 | 52* | 34 | 49*
Cc1ccc(C2(c3ccc(C)cc3)CC2C(=O)Nc2ccc([N+](=O)[O-])cc2O)cc1 (stereo unspecified) | 3 | 27 | 105* | 29 | 50* | -25 | 18
COC(=O)c1cccc(-c2ccc(C(c3c(C)[nH][nH]c3=O)c3c(C)[nH][nH]c3=O)o2)c1 | -3 | 5 | -2 | -4 | 51* | 33 | 49*
O=C(N/N=C/c1ccccc1C(=O)O)c1cc(-c2ccc3c4c(cccc24)CC3)n[nH]1 | 10 | 25 | 4 | -21 | 16 | 14 | x
O=C(/C=C/C(=O)N1CCc2ccccc2C1)N1CCc2ccccc2C1 | 6 | 6 | 0 | -1 | 36 | 39 | x
Nc1ccc(NC(=O)c2cccs2)c(Cl)c1 | 16 | 3 | -2 | -19 | 7 | 10 | x
CCOC(=O)c1cccc(NC(=O)CCc2ccccc2)c1 | 9 | 9 | 11 | x | 61* | 21 | 26
CCc1cc(C(=O)c2ccc(C)cc2)c(NC(=O)CCl)s1 | 12 | 28 | -4 | -9 | 50* | 40 | 49*
O=C(Nc1ccc(N2CCN(Cc3ccccc3F)CC2)cc1)c1ccc([N+](=O)[O-])o1 | 32 | 12 | 5 | 13 | 56* | 39 | 41*
O=C(N/N=C/C(Cl)=C/c1ccccc1)c1ccccc1F | 22 | 4 | -6 | -7 | 51* | 21 | 27
CC(=O)Nc1ccc(OCC(=O)N2CCC(Cc3ccccc3)CC2)cc1 | -5 | 13 | -9 | -4 | 18 | 23 | x
Brc1ccc(N/N=C(/N=Nc2nn[nH]n2)c2ccccc2)cc1 | -14 | -31 | 35 | 14 | 28 | 7 | x
CCc1cc2c(NCC3CCCO3)ncnc2s1 (stereo unspecified) | 25 | -3 | -2 | -12 | 10 | 16 | x
COc1ccccc1NC(=O)Nc1ccnn1Cc1cccs1 | 14 | 7 | -4 | -15 | 0 | 10 | x
COc1ccc(N2CCC(CNC(=O)Nc3ccc(OC)cc3OC)C2)cc1 (stereo unspecified) | -2 | 7 | 1 | -19 | 13 | 6 | x
CC(c1ccccc1)n1c(-c2ccc(Cl)cc2)n[nH]c1=S (stereo unspecified) | 5 | 25 | 18 | -9 | 55* | 2 | 27
Clc1cncc(Cl)c1N/N=C/c1ccncc1 | 31 | 18 | -3 | 2 | 54* | 0 | 25
CCn1cc(C(=O)NN)c(=O)c2cc(F)c(N3CCCCC3)cc21 | 1 | 8 | 1 | 14 | 51* | 16 | 20
Cc1ccc(-c2nnc(OCc3cccnc3)c3ccccc23)cc1 | 1 | -14 | 0 | x | 53* | 30 | 54*
O=C(Cc1ccccc1)NCCN1CCCC1 | x | 10 | -4 | 11 | 15 | 12 | x
SMILES | NALP1 yeast inh | TIM10 inh | SKKanGAS inh | PfHsp90 yeast 2 | tim23-1 inh | tim10-1 inh | tim23-1 conf
Cc1ccc(N=N/C(=C\O)C(=O)c2ccncc2)cc1 | 4 | 6 | 1 | -37 | 71* | 13 | 64*
CCc1cc2c(=O)c(-c3cnn(-c4ccccc4)c3)c(C)oc2c(CN2CCCCC2)c1O | 6 | 31 | 14 | x | 28 | 13 | x
CC(=O)c1cccc(NC(=O)COc2ccccc2C(=O)c2cc(C#N)c(=O)n(C3CCCCC3)c2)c1 | 18 | -3 | 10 | 4 | 12 | 26 | x
O=C(Nc1ccccc1)ON=C1CCCC1 | 40 | 40 | 0 | -21 | 39 | 34 | x
O=C1C=C(c2ccc3ncccc3c2)C[C@@H](c2ccc(Cl)cc2)C1 | x | 9 | x | -4 | 52* | 0 | 28
O=C(c1cc2ccccn2n1)N1CCCC1 | 10 | x | x | x | x | x | x
Cc1ccc(C2=NNC(=O)C(c3ccc(Cl)cc3)C2)cc1 (stereo unspecified) | 13 | -17 | 7 | x | 45 | 28 | x
COc1ccc(S(N)(=O)=O)cc1C(=O)OCC(=O)N1c2ccccc2NC(=O)C1(C)C | x | -3 | x | 0 | 94* | -14 | 13
O=C(NC1CCCCC1)c1c(O)nc2sccn2c1=O | x | 5 | -1 | x | 67* | 15 | 47*
CCCNC(=S)Nc1cc2oc3ccccc3c2cc1OC | 8 | 29 | -4 | -10 | 52* | 27 | 52*
O=C(O)CCSc1nnc(COc2cccc3cccnc23)n1-c1ccccc1 | 2 | -6 | -8 | 13 | 12 | 7 | x
Cc1cc(C)n2nc(C)c(-c3ccc(Cl)cc3)c2n1 | -24 | 14 | 3 | -3 | 52* | 16 | 30
CCOC(=O)c1ccc(NC(=O)/C=C/c2cccs2)cc1 | 4 | 19 | -4 | 14 | 61* | 9 | 52*
Cc1ccc(S(=O)(=O)N2CC3(C)CN(S(=O)(=O)c4ccc(C)cc4)CC(C)(C2)C3)cc1 | 6 | -22 | 2 | x | -8 | 9 | x
COCCN(C(=O)c1ccc(N2C(=O)c3ccccc3C2=O)cc1)c1c(N)n(CC(C)C)c(=O)[nH]c1=O | x | 16 | x | -9 | 60* | 21 | 51*
CCCCNC(=S)N/N=C/C1=CCC2CC1C2(C)C (stereo unspecified) | 15 | 37 | -1 | 22 | 53* | 31 | 25
Brc1ccc2nc(-c3cccs3)c(NCC3CCCO3)n2c1 (stereo unspecified) | -2 | 12 | 8 | -16 | 39 | -14 | x
Cc1cccc(-n2c(C)cc(/C=C3\NC(=O)NC3=O)c2C)c1 | 20 | -20 | 5 | 2 | 20 | -9 | x
CCCn1c(=S)[nH]c2cc(C(=O)N3CCc4ccccc4C3)ccc2c1=O | 17 | -21 | -1 | -9 | -30 | -12 | x
O=C(N/N=C/C(Cl)=C/c1ccccc1)c1ccco1 | 15 | -22 | -3 | 14 | 64* | -49 | 7
O=C(COc1ccccc1Cl)Nc1cc(Cl)ccc1O | 10 | x | -14 | -9 | x | x | x
